# Source: PubChem BioAssay AID2358 (The Scripps Research Institute Molecular Screening Center, 2010)
# Screen size: about 1,900 compounds; about 1,000 (53%) were called active. The set was probably picked from earlier hits. Only a sample is shown. Values without a mark were called inactive.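 The calls were made as follows: active = mean PP1 inhibition above a set limit taken from the earlier primary screen (cut at about 15% in these data); inactive = the rest.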
# Target: Serine/threonine-protein phosphatase PP1-alpha catalytic subunit (Homo sapiens) (UniProt P62136)
# Test: PP1 phosphatase inhibitors, confirmation, biochemical, fluorescence, OMFP substrate, triplicate (AID 2358)
# Settings: purified PP1alpha, at 6.7 µM, stronger effect = higher value
# Sequence of Serine/threonine-protein phosphatase PP1-alpha catalytic subunit (Homo sapiens) (P62136 whole entry, looked up): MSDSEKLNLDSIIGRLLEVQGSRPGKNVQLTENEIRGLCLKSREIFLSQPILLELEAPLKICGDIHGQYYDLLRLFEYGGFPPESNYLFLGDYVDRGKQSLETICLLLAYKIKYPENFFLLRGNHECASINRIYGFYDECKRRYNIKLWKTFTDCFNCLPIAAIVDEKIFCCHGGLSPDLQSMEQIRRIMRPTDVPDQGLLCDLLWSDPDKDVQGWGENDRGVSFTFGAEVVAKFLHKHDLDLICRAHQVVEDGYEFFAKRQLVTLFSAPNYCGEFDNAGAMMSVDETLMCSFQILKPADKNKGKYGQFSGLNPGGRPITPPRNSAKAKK
row,SMILES,inhibition
1,O=c1[nH]c(CN2CC=C(c3ccccc3)CC2)nc2scc(-c3cccs3)c12,19.9% (active)
2,O=C(O)c1ccccc1NC(=O)C1C2CCC(O2)C1C(=O)O (stereo not drawn),13.2%
3,CCOP(=O)(OCC)C(O)c1ccc(OC)cc1OC (stereo not drawn),-5.49%
